Results as given in ChEMBL document CHEMBL1961873, “Compounds: GSK PKIS; Assays: Nanosyn kinase panel” (2012).

Legend:
[1] = target: Mitogen-activated protein kinase 3 (Homo sapiens) (UniProt P27361); conditions: at 1 µM;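 further: values are mean percent inhibition of MAPK3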
[2] = target: SRSF protein kinase 3 (Homo sapiens) (UniProt Q9UPE1); conditions: at 0.1 µM
[3] = target: SRSF protein kinase 3 (Homo sapiens) (UniProt Q9UPE1); conditions: at 1 µM
[4] = target: Mitogen-activated protein kinase 14 (Homo sapiens) (UniProt Q16539); conditions: at 0.1 µM
Chain of Mitogen-activated protein kinase 14 (Homo sapiens) (Q16539 whole entry): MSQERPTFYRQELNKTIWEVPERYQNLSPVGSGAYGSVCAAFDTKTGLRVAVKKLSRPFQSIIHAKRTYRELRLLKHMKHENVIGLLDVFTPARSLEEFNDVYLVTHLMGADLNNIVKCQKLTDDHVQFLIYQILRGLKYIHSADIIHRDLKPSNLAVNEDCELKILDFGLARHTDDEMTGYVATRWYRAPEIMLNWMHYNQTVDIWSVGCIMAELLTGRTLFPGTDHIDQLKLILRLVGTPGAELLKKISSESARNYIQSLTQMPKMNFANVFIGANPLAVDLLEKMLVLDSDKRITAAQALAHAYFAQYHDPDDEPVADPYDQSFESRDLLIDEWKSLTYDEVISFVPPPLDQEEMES

[5] = target: Mitogen-activated protein kinase 14 (Homo sapiens) (UniProt Q16539); conditions: at 1 µM
[6] = target: Mitogen-activated protein kinase 11 (Homo sapiens) (UniProt Q15759); conditions: at 0.1 µM
Chain of Mitogen-activated protein kinase 11 (Homo sapiens) (Q15759 whole entry): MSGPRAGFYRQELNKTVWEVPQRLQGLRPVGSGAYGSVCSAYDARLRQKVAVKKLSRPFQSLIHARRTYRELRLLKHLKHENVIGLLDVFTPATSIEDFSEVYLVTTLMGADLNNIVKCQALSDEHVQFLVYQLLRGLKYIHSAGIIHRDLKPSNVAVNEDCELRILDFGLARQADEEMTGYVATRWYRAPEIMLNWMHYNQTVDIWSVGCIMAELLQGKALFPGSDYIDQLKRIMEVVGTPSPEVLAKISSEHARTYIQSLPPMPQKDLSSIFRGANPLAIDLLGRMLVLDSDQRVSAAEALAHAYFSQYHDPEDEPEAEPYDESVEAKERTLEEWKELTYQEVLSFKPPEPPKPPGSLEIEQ

[7] = target: Mitogen-activated protein kinase 11 (Homo sapiens) (UniProt Q15759); conditions: at 1 µM
[8] = target: T1, Mitogen-activated protein kinase 13 (Homo sapiens) (UniProt O15264); conditions: at 0.1 µM
T1 sequence (whole entry): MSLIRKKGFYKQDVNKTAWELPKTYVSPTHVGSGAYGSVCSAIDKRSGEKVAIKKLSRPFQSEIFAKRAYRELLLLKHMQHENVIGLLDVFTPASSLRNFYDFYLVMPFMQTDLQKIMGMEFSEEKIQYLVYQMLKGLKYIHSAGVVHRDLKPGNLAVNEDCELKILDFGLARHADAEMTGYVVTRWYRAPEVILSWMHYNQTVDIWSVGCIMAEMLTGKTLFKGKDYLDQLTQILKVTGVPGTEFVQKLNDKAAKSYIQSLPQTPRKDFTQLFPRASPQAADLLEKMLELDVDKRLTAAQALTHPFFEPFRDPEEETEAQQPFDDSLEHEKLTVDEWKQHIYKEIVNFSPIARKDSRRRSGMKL

[9] = target: T1, Mitogen-activated protein kinase 13 (Homo sapiens); conditions: at 1 µM
[10] = target: T2, Mitogen-activated protein kinase 12 (Homo sapiens) (UniProt P53778); conditions: at 0.1 µM
T2 sequence (whole entry): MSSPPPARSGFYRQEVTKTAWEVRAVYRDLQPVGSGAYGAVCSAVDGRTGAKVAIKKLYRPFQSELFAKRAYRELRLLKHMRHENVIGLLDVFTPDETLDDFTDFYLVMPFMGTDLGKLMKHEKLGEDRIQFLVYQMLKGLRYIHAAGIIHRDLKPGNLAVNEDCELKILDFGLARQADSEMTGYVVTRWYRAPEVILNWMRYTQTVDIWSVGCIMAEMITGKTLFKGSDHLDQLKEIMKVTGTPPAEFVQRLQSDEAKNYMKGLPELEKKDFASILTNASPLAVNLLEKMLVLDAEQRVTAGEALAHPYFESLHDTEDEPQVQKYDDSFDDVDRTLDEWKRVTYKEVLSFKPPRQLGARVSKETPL

[11] = target: T2, Mitogen-activated protein kinase 12 (Homo sapiens); conditions: at 1 µM
[12] = target: SRSF protein kinase 1 (Homo sapiens) (UniProt Q96SB4); conditions: at 0.1 µM
Chain of SRSF protein kinase 1 (Homo sapiens) (Q96SB4 whole entry, canonical isoform): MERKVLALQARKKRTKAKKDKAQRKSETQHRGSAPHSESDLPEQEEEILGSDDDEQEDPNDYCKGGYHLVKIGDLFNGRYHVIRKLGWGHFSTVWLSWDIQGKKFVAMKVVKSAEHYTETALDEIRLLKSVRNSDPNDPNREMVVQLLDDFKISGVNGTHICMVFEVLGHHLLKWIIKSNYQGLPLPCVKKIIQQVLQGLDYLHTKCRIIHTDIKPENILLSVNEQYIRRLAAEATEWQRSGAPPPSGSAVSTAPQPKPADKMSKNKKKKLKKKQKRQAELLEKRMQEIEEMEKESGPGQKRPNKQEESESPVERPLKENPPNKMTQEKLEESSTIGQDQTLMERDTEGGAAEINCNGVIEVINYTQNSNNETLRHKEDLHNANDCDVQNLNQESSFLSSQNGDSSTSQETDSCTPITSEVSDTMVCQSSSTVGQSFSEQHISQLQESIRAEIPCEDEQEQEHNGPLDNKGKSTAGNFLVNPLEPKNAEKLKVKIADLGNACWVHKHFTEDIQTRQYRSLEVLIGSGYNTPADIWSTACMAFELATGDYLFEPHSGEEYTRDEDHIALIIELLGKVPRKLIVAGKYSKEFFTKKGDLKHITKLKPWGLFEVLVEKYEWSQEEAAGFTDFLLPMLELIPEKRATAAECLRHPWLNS

[13] = target: SRSF protein kinase 1 (Homo sapiens) (UniProt Q96SB4); conditions: at 1 µM
[14] = target: Phosphatidylinositol 4,5-bisphosphate 3-kinase catalytic subunit alpha isoform (Homo sapiens) (UniProt P42336); conditions: at 0.1 µM
Chain of Phosphatidylinositol 4,5-bisphosphate 3-kinase catalytic subunit alpha isoform (Homo sapiens) (P42336 whole entry, canonical isoform): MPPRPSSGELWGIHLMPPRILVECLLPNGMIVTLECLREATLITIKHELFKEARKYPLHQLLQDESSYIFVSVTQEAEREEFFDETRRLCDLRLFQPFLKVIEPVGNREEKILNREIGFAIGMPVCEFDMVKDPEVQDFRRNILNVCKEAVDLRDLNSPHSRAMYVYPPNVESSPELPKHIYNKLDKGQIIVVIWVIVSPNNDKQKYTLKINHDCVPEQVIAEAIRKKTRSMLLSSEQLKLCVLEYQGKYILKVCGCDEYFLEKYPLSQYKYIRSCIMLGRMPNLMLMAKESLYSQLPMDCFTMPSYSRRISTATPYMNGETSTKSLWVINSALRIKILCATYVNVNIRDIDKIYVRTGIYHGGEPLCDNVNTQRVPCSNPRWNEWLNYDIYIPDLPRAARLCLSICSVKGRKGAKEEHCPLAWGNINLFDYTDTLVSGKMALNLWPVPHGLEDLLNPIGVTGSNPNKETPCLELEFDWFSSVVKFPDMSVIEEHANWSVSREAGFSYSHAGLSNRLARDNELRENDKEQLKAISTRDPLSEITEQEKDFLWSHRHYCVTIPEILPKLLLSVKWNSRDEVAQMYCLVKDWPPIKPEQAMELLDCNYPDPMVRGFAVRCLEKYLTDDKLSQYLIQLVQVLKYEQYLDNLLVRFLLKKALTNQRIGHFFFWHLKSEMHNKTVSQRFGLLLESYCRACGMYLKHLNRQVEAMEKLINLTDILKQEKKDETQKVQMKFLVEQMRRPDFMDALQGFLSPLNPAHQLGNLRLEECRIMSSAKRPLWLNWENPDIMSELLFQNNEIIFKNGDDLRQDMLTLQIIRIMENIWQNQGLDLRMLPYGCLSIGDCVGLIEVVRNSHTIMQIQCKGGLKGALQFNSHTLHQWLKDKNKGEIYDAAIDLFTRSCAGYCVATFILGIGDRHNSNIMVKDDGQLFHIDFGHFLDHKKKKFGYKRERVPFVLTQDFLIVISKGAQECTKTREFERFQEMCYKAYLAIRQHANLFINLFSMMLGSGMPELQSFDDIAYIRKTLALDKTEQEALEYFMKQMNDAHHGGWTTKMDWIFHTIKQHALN

[15] = target: Phosphatidylinositol 4,5-bisphosphate 3-kinase catalytic subunit alpha isoform (Homo sapiens) (UniProt P42336); conditions: at 1 µM
[16] = target: T3, Phosphatidylinositol 4,5-bisphosphate 3-kinase catalytic subunit delta isoform (Homo sapiens) (UniProt O00329); conditions: at 0.1 µM
T3 sequence (whole entry): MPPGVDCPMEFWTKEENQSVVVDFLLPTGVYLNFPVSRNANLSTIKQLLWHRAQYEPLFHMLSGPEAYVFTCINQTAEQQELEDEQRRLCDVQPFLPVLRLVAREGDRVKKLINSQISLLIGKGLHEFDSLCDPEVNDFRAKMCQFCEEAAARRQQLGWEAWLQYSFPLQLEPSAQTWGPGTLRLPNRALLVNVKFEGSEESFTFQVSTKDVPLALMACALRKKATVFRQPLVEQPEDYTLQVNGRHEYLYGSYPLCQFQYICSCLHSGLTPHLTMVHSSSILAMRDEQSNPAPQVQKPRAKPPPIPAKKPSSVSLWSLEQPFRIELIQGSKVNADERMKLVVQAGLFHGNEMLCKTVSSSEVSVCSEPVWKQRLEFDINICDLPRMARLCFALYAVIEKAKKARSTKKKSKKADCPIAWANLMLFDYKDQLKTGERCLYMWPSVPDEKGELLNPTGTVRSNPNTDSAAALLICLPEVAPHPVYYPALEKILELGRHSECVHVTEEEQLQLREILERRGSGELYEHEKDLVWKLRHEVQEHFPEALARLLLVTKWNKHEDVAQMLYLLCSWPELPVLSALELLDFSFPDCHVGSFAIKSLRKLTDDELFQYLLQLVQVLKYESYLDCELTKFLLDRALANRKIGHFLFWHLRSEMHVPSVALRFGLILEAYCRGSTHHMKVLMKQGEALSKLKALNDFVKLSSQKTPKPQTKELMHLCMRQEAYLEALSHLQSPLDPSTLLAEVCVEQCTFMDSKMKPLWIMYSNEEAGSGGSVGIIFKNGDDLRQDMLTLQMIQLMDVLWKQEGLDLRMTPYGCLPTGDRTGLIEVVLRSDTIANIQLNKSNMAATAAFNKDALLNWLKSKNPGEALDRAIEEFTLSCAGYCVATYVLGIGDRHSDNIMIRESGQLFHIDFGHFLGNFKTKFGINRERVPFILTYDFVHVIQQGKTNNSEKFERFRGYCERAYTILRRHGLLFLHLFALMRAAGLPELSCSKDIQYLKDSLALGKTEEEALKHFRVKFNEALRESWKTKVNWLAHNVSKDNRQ

[17] = target: T3, Phosphatidylinositol 4,5-bisphosphate 3-kinase catalytic subunit delta isoform (Homo sapiens); conditions: at 1 µM
[18] = target: Phosphatidylinositol 4-kinase beta (Homo sapiens) (UniProt Q9UBF8); conditions: at 0.1 µM
Chain of Phosphatidylinositol 4-kinase beta (Homo sapiens) (Q9UBF8 2-816 limits assumed): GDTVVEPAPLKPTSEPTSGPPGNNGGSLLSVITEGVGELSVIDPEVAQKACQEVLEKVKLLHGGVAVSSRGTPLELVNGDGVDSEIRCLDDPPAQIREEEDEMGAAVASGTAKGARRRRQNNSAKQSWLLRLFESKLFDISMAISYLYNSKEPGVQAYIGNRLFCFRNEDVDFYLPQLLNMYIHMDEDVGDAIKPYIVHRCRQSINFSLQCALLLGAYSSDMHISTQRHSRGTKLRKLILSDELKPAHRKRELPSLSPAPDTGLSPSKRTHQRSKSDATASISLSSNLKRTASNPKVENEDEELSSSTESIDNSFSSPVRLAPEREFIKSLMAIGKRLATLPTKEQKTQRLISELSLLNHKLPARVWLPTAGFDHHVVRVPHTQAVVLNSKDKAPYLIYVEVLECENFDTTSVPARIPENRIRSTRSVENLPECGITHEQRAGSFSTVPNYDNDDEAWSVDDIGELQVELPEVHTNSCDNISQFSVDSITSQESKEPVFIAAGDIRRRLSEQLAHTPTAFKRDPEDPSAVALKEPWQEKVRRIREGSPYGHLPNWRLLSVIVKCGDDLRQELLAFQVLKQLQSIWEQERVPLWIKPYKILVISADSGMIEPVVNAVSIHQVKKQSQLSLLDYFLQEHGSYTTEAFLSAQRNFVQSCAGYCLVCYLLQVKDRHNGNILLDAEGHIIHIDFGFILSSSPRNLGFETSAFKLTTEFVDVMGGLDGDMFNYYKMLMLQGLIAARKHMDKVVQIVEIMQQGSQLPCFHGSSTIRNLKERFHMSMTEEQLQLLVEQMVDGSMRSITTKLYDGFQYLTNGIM

[19] = target: Phosphatidylinositol 4-kinase beta (Homo sapiens) (UniProt Q9UBF8); conditions: at 1 µM
[20] = target: Sphingosine kinase 1 (Homo sapiens) (UniProt Q9NYA1); conditions: at 0.1 µM;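 further: mean percent inhibition of SPHK1 activity, measured within the GSK PKIS screening panel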
Chain of Sphingosine kinase 1 (Homo sapiens) (Q9NYA1 whole entry): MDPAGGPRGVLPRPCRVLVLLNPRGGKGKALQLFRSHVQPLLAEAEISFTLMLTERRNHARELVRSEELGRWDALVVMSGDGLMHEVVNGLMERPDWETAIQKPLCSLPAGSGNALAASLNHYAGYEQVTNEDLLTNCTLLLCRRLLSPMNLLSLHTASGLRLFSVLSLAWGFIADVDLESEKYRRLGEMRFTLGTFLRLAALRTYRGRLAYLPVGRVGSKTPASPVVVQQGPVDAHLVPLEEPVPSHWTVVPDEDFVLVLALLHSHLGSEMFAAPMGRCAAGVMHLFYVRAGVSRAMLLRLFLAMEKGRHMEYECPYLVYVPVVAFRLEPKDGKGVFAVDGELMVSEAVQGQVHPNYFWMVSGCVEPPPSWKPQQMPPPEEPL

Chain of Mitogen-activated protein kinase 3 (Homo sapiens) (P27361 whole entry): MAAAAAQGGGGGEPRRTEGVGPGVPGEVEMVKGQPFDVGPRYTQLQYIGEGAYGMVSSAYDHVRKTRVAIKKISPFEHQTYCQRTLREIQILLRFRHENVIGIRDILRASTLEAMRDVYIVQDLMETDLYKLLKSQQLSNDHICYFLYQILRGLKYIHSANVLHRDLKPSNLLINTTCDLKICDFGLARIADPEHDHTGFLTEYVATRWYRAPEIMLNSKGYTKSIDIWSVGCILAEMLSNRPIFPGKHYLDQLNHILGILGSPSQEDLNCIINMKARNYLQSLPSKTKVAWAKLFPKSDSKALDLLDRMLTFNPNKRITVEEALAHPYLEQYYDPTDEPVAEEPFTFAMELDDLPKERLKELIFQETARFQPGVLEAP
Chain of SRSF protein kinase 3 (Homo sapiens) (Q9UPE1 whole entry): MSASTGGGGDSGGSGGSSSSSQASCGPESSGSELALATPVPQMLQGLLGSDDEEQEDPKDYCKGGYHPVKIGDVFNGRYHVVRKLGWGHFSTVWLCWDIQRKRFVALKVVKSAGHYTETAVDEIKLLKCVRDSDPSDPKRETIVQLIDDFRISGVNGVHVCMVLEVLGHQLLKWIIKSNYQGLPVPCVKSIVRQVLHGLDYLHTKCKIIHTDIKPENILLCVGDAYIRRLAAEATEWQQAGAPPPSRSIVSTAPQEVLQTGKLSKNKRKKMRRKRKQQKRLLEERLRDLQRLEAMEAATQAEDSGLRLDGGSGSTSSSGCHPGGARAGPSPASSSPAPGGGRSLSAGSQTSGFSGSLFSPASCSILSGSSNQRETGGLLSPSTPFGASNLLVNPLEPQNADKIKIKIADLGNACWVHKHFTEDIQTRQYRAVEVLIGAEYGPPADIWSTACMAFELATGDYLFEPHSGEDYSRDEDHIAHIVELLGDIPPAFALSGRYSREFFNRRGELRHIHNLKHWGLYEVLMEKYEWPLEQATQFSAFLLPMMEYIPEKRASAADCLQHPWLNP

Compound | inhibition [1] [%] | inhibition [2] [%] | inhibition [3] [%] | inhibition [4] [%] | inhibition [5] [%] | inhibition [6] [%] | inhibition [7] [%] | inhibition [8] [%] | inhibition [9] [%] | inhibition [10] [%] | inhibition [11] [%] | inhibition [12] [%] | inhibition [13] [%] | inhibition [14] [%] | inhibition [15] [%] | inhibition [16] [%] | inhibition [17] [%] | inhibition [18] [%] | inhibition [19] [%] | inhibition [20] [%]
OCc1ccc(-c2nc(-c3ccccn3)c(-c3ccc4c(c3)OCO4)[nH]2)cc1 | 1.38 | 1.23 | -0.15 | 4.43 | 14.9 | 4.13 | 4.4 | 3.05 | 4.05 | 0.63 | 2.49 | -1.33 | -3.19 | 3.36 | 2.23 | 1.52 | 3.07 | -1.63 | -0.21 | 0
CC(C)c1ccc(Nc2nccc(-c3cnn4ncccc34)n2)cc1 | 3 | -1.04 | 0.7 | -1.86 | 28.2 | 2.54 | 5.44 | 1.62 | 5.42 | -0.84 | 4.14 | -1.68 | -0.8 | 1.41 | 4.52 | 2.45 | 6.78 | 2.86 | 3.34 | 4.11
Cc1ccc(NC(=O)CC2CC2)cc1-c1ccc(C(=O)NCC2CC2)cc1 | 3.92 | -0.32 | 3.16 | 29.7 | 74.3 | 17.2 | 60.8 | 3.22 | 4.09 | 0.38 | 2.02 | -0.1 | 1.32 | 2.05 | 3.63 | 0.9 | 1.78 | -3.28 | -2.41 | -0.38
FC(F)(F)c1ccc(-c2nn3ncccc3c2-c2ccnc(Nc3ccc4c(c3)OCCO4)n2)cc1 | 3.1 | 5.92 | 1.12 | 17.1 | 67.5 | 3.8 | 36.8 | 5.26 | 0.38 | 4.31 | 2.26 | 8.18 | 13 | 0.21 | -2.14 | 1.63 | 0.41 | 1.96 | -3.87 | 0.8
Nc1nccc(-c2c(-c3ccc(F)cc3)ncn2CCCN2CCOCC2)n1 | 5.63 | -3.36 | -1.79 | 21.2 | 64.9 | 6.8 | 20.2 | 2.28 | 5.09 | 1.09 | 3.58 | -1.35 | -2.36 | 3.59 | 3.13 | 0.42 | 3.48 | -8.25 | -2.19 | 2.43
[O-][S+]1CCN(Cc2ccc(-c3ccc4ncnc(Nc5ccc(OCc6ccccc6)c(Cl)c5)c4c3)o2)CC1 | 2.24 | -1.59 | 0.03 | 16.9 | 20.8 | 1.98 | 5.76 | 1.28 | 0.19 | 0.47 | 1.59 | -1.34 | -2.79 | 1.57 | 0.92 | 0.92 | 2.1 | -2.13 | -0.85 | 1.88
NS(=O)(=O)c1ccc(NC=C2C(=O)Nc3ccc4ncsc4c32)cc1 | 28.1 | -0.67 | -0.55 | 5.49 | 18.7 | 9.06 | 27.3 | 1.67 | 9.03 | 1.56 | 5.67 | -2.53 | -1.62 | 3.58 | 13.1 | 5.31 | 27.3 | -1.46 | 4.92 | 1.36
CC(C)c1ccc2c(c1)NC(=O)/C2=N/Nc1ccc(S(N)(=O)=O)cc1 | -0.93 | -0.91 | -3.87 | 0.75 | -0.04 | -1.84 | 3.37 | -0.12 | -0.88 | 0.48 | 0.63 | -0.89 | -0.94 | 0.32 | 1.8 | 0.64 | 0.71 | 0.05 | 0.24 | 0
Cc1cc(-c2ccccn2)cc(C)c1/C=C/c1cncc(-c2nn[nH]n2)c1 | 3.69 | -0.25 | -1.02 | 7.59 | 12.9 | 3.45 | 1.89 | 4.85 | 4.9 | 3.27 | 5.02 | -3.94 | -5.12 | 3.8 | 3.72 | 0.41 | -0.48 | -1.8 | 0.81 | 0.97
c1ccc(Cc2nc3ccc(Nc4ncnc5ccccc45)cc3[nH]2)cc1 | 4.11 | 0.5 | -0.46 | 6.98 | 6.36 | 2.73 | 2.79 | 4.91 | 5.18 | 1.83 | 0.6 | -1.1 | 1.41 | 3.03 | 4.64 | 1.66 | 0.62 | -0.98 | -1.72 | 1.07
Cc1ccc2c(-c3ccnc(Nc4cccc(C(F)(F)F)c4)n3)c(-c3ccccc3)nn2n1 | 8.27 | 0.34 | -0.19 | 37.5 | 73.5 | 6.89 | 45.1 | 4.66 | 6.13 | 3.8 | 5.59 | -3.32 | -2.03 | 3.95 | 5.13 | 0.26 | 2 | 0.44 | -2.31 | 0.67
Oc1cccc(-c2nc(-c3ccccc3)[nH]c2-c2ccncc2)c1 | 5.5 | 1.08 | 12.3 | 34.9 | 71.1 | 10.7 | 47.7 | 1.41 | 3.86 | -0.21 | 1.56 | -1.52 | 0.98 | 2.99 | 2.95 | 2.01 | 1.67 | -5.44 | -3.49 | 1.87
Cc1cc(Cl)cc2c1NC(=O)C2=NNc1ccc(S(N)(=O)=O)cc1 | 4.37 | 0.26 | -0.13 | -2.89 | 3.98 | 3.77 | 7.2 | -1.04 | 1.98 | 0.32 | 2.01 | -1.22 | 1.09 | 0.48 | 1.85 | 0.72 | 4.67 | -5.44 | 3.24 | 0.93
CN1CCN(C(=O)c2ccc(NC(=O)Nc3ccc(N(C)c4ccnc(Nc5ccc(CS(C)(=O)=O)cc5)n4)cc3)cc2)CC1 | 4.83 | -0.32 | -1.14 | 3.65 | 4.32 | 3.2 | 3.23 | 1.15 | 1.91 | 1.54 | 2.72 | -1.98 | -1.99 | 3.38 | 2.56 | 1.78 | 4.04 | 0.19 | 1.27 | 0
